Assay results from PubChem BioAssay (NCI).
Compounds without any hit were thinned out: in the full panel of roughly 83,000, 20% have a hit.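 Single-dose data. Exposure time 48 hours. Values below 10 considered active.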 Values without a mark were called inactive. The source made the active and inactive calls.

tested on: HCT-116 colon; assay: NCI-60 one-dose screen, 48 h (100 = growth as untreated, 0 = no growth, -100 = all killed); settings: 10 µM unless noted

Compared with `c1c[nH]c(CNC2CCCCC2)c1`, `N#Cc1c(-c2ccccn2)[nH]c(=S)[nH]c1=O` is lower in growth: 103% for the first, 94.8% for the second.

First: CC/C=C/C/C=C/C/C=C/C/C=C/C/C=C/C/C=C/CCC(=O)Nc1ccn([C@@H]2O[C@H](CO)[C@@H](O)C2(F)F)c(=O)n1
Second: CCCCn1c(=O)c2c(nc3n2CCCN3CCc2ccc(OCC(=O)NCCN(CC)CC)cc2)n(CCCC)c1=O
The growth of the first is lower: 12.1% for the first, 36.4% for the second.

Going from `Cc1ccc2nc(NC(=O)CSc3nc(-c4ccccc4)c(C#N)c(=O)n3Cc3ccccc3)sc2c1` to `O=C(CC(SCc1ccccc1)c1ccccc1)c1ccccc1` (centres undefined), the growth falls from 95.9% to 37.2%.

Going from `NNC(=O)c1nc(N)n(-c2ccc(S(N)(=O)=O)cc2)n1` to `Cc1ccc(Nc2nc(N)nc(CSCC(=O)NN)n2)cc1`, the growth rises from 95.3% to 103%.

Going from `COC1=C(OC)C(=O)C(OC)=C(OC)C1=O` to `COc1ccc(NC(=O)c2nc(-c3cc(OC)c(OC)c(OC)c3)n(-c3cccc4ccccc34)n2)cc1OC`, the growth falls from 98.6% to 25.9%.

Going from `COC(=O)CCC1=C(C)C2=NC1=CC1=NC(=CC3=NC(=Cc4[nH]c(/c(=C(/C)O)c4C)=C2)C(C(C)=O)=C3C)C(C)=C1CCC(=O)OC` to `COc1ccc2[nH]c(O)c(/C=c3/cc4c(c(-c5cc(OC)c(OC)c(OC)c5)n3)=Nc3ccccc3-4)c2c1`, the growth falls from 102% to 36.8%.

First: CC1=CN2C(=O)C3C4=C(CCCC4)SC3N=C2CN1c1c(C)cccc1C (centres undefined)
Second: CCOC(=O)c1c2ncccc2n2c(=O)n(-c3ccccc3C)nnc12
The growth of the first is lower: 55% for the first, 92.6% for the second.

Compared with `COc1ccccc1NC(=O)N/C(N)=N/c1nc2ccccc2s1`, `CCCCOc1nc2ccccc2cc1C1CNC(=O)c2ccccc2N1` (centres undefined) is higher in growth: 13.4% for the first, 15.6% for the second.

Compared with `CC1CC(C(C)(C)C)C(=O)C(C(C)(C)C)C1` (centres undefined), `CC(CCc1ccc(Cl)c(Cl)c1)NCc1ccc(C(C)(C)C)cc1` (centres undefined) is lower in growth: 108% for the first, 79.1% for the second.

First: O=C(O)c1ccc2c(c1Cl)C(=O)c1ccccc1C2=O
Second: COc1ccc2occ(C3=C(c4c[nH]c5ccccc45)C(=O)N(O)C3=O)c2c1
The growth of the first is higher: 93.2% for the first, 90.7% for the second.

Going from `N=c1sc(Cc2ccc(Cl)cc2)cn1CC(=O)c1ccc(F)cc1` to `O=C(NCCCNc1cc(-c2cn(-c3ccccc3)nc2-c2cccc(O)c2)ccn1)c1ccc(F)cc1`, the growth falls from 63.7% to 10.8%.

Compared with `O=C1CCc2c(sc3[nH]c(=S)n(-c4ccc(OC(F)(F)F)cc4)c(=O)c23)C1`, `N=C1C(c2nc(-c3ccc(Br)cc3)cs2)=C(O)CN1CC1CCCO1` (centres undefined) is lower in growth: 30.1% for the first, 25.7% for the second.

Going from `C[C@@]1(CCC#N)[C@H]2CC[C@@H]3[C@H]4[C@H](C(=O)/C=C/c5cccnc5)CC[C@]4(C#N)CC[C@@]3(C)[C@]2(C)CC[C@H]1C(=O)/C=C/c1cccnc1` to `COc1cccc(C(=O)NCCCNc2cc(-c3cn(-c4ccccc4)nc3-c3cccc(OC)c3)ccn2)c1`, the growth rises from 20% to 30.5%.

Going from `Nc1nc(N)c2c(n1)NC(c1ccccc1)C1CCc3ccccc3C1=N2` (centres undefined) to `N#CC1=C(NC=O)Oc2c(ccc3ccccc23)C1c1ccccc1` (centres undefined), the growth falls from 26.1% to 21.1%.

`N[C@@H](CCCCNCC(=O)O)C(=O)O` and `NS(=O)(=O)c1cnccc1Sc1ccncc1S(N)(=O)=O` are the same in growth: 106% for the first, 106% for the second.

For `COc1ccc2c(c1)CCCN2c1c2ccccc2nc2ccccc12`, the growth was 6.8% (active).
For `O=C(Nc1cccc(Oc2nnc(Cl)c3ccccc23)c1)Nc1ccc(Cl)c(C(F)(F)F)c1`, the growth was -71.6% (active).
In the case of `CN1CCN(CCCOc2ccc3nc(Nc4ccc(F)c(F)c4)ccc3c2)CC1`, the growth was 5.76% (active).
With `Cc1c(C)c2c(c(C)c1OCC(=O)O)CC[C@@](C)(CCC[C@@H](C)CCC[C@@H](C)CCCC(C)C)O2` the growth was -66.1% [50 µM] (active).
For `Cn1c(-c2c(N)n(Cc3ccc(C(F)(F)F)cc3)c3nc(C#N)c(C#N)nc23)nc2ccccc21`, the growth was -29% (active).
With `O=Cc1ccc(O)c2ncccc12` the growth was -7.5% (active).
`Fc1c[c-]c(-c2ccccn2)c(F)c1.[CH3-].[Pt+2].c1ccc(P(C[PH+](c2ccccc2)c2ccccc2)c2ccccc2)cc1` was tested, and the growth was -66% (active).

tested on: HCC-2998 colon; assay: as above; settings: 10 µM unless noted

Compared with `c1c[nH]c(CNC2CCCCC2)c1`, `N#Cc1c(-c2ccccn2)[nH]c(=S)[nH]c1=O` is lower in growth: 109% for the first, 106% for the second.

Compared with `CC/C=C/C/C=C/C/C=C/C/C=C/C/C=C/C/C=C/CCC(=O)Nc1ccn([C@@H]2O[C@H](CO)[C@@H](O)C2(F)F)c(=O)n1`, `CCCCn1c(=O)c2c(nc3n2CCCN3CCc2ccc(OCC(=O)NCCN(CC)CC)cc2)n(CCCC)c1=O` is higher in growth: 55.1% for the first, 56.8% for the second.

First: Cc1ccc2nc(NC(=O)CSc3nc(-c4ccccc4)c(C#N)c(=O)n3Cc3ccccc3)sc2c1
Second: O=C(CC(SCc1ccccc1)c1ccccc1)c1ccccc1 (centres undefined)
The growth of the first is higher: 118% for the first, 99.9% for the second.

First: NNC(=O)c1nc(N)n(-c2ccc(S(N)(=O)=O)cc2)n1
Second: Cc1ccc(Nc2nc(N)nc(CSCC(=O)NN)n2)cc1
The growth of the first is lower: 101% for the first, 109% for the second.

Compared with `COC1=C(OC)C(=O)C(OC)=C(OC)C1=O`, `COc1ccc(NC(=O)c2nc(-c3cc(OC)c(OC)c(OC)c3)n(-c3cccc4ccccc34)n2)cc1OC` is lower in growth: 89.3% for the first, 47.4% for the second.

Going from `COC(=O)CCC1=C(C)C2=NC1=CC1=NC(=CC3=NC(=Cc4[nH]c(/c(=C(/C)O)c4C)=C2)C(C(C)=O)=C3C)C(C)=C1CCC(=O)OC` to `COc1ccc2[nH]c(O)c(/C=c3/cc4c(c(-c5cc(OC)c(OC)c(OC)c5)n3)=Nc3ccccc3-4)c2c1`, the growth falls from 104% to 77.1%.

Compared with `CC1=CN2C(=O)C3C4=C(CCCC4)SC3N=C2CN1c1c(C)cccc1C` (centres undefined), `CCOC(=O)c1c2ncccc2n2c(=O)n(-c3ccccc3C)nnc12` is higher in growth: 97.3% for the first, 106% for the second.

Compared with `COc1ccccc1NC(=O)N/C(N)=N/c1nc2ccccc2s1`, `CCCCOc1nc2ccccc2cc1C1CNC(=O)c2ccccc2N1` (centres undefined) is higher in growth: 28.6% for the first, 56.5% for the second.

First: CC1CC(C(C)(C)C)C(=O)C(C(C)(C)C)C1 (centres undefined)
Second: Nc1nc(N)c2c(n1)NC(c1ccccc1)C1CCc3ccccc3C1=N2 (centres undefined)
The growth of the first is higher: 111% for the first, 65.4% for the second.

Going from `O=C(O)c1ccc2c(c1Cl)C(=O)c1ccccc1C2=O` to `COc1ccc2occ(C3=C(c4c[nH]c5ccccc45)C(=O)N(O)C3=O)c2c1`, the growth rises from 104% to 112%.

First: N=c1sc(Cc2ccc(Cl)cc2)cn1CC(=O)c1ccc(F)cc1
Second: COc1cccc(C(=O)NCCCNc2cc(-c3cn(-c4ccccc4)nc3-c3cccc(OC)c3)ccn2)c1
The growth of the first is lower: 59% for the first, 61.2% for the second.

First: O=C1CCc2c(sc3[nH]c(=S)n(-c4ccc(OC(F)(F)F)cc4)c(=O)c23)C1
Second: Cn1c(-c2c(N)n(Cc3ccc(C(F)(F)F)cc3)c3nc(C#N)c(C#N)nc23)nc2ccccc21
The growth of the first is higher: 28.5% for the first, 14.7% for the second.

Compared with `C[C@@]1(CCC#N)[C@H]2CC[C@@H]3[C@H]4[C@H](C(=O)/C=C/c5cccnc5)CC[C@]4(C#N)CC[C@@]3(C)[C@]2(C)CC[C@H]1C(=O)/C=C/c1cccnc1`, `N=C1C(c2nc(-c3ccc(Br)cc3)cs2)=C(O)CN1CC1CCCO1` (centres undefined) is lower in growth: 105% for the first, 95.1% for the second.

Compared with `N[C@@H](CCCCNCC(=O)O)C(=O)O`, `N#CC1=C(NC=O)Oc2c(ccc3ccccc23)C1c1ccccc1` (centres undefined) is lower in growth: 103% for the first, 63% for the second.

Compared with `O=Cc1ccc(O)c2ncccc12`, `NS(=O)(=O)c1cnccc1Sc1ccncc1S(N)(=O)=O` is lower in growth: 86.6% for the first, 85.8% for the second.

With `COc1ccc2c(c1)CCCN2c1c2ccccc2nc2ccccc12` the growth was -9.75% (active).
With `O=C(Nc1cccc(Oc2nnc(Cl)c3ccccc23)c1)Nc1ccc(Cl)c(C(F)(F)F)c1` the growth was -86.5% (active).
For `CN1CCN(CCCOc2ccc3nc(Nc4ccc(F)c(F)c4)ccc3c2)CC1`, the growth was -24.6% (active).
`Cc1c(C)c2c(c(C)c1OCC(=O)O)CC[C@@](C)(CCC[C@@H](C)CCC[C@@H](C)CCCC(C)C)O2` was tested, and the growth was -3.58% [50 µM] (active).
In the case of `O=C(NCCCNc1cc(-c2cn(-c3ccccc3)nc2-c2cccc(O)c2)ccn1)c1ccc(F)cc1`, the growth was -60% (active).
In the case of `CC(CCc1ccc(Cl)c(Cl)c1)NCc1ccc(C(C)(C)C)cc1` (centres undefined), the growth was -18.4% (active).
For `Fc1c[c-]c(-c2ccccn2)c(F)c1.[CH3-].[Pt+2].c1ccc(P(C[PH+](c2ccccc2)c2ccccc2)c2ccccc2)cc1`, the growth was -27.5% (active).
